Assay results taken from PubChem BioAssay (Tox21).
Results filed as inconclusive are left out. Where a call stands in place of a potency, no number is given. A number with no mark means an inactive call. The source made the active and inactive calls. Unless noted, calls come from the whole dose curve; as a rule, active = well fitted curve in the direction sought with a large enough effect in the repeat runs; inconclusive = weak or mixed curves; inactive = no such curve, though single readings can be large; an effect the other way counts as inactive or inconclusive.

Assays:
[1] = qHTS assay to identify aromatase inhibitors - cell viability counter screen (AID 743084);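 note: cells stimulated with testosterone during compound exposure; nearly all actives have a fitted effect of over 55% in size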; note: potency is the fitted concentration of half-maximal effect
[2] = qHTS assay to identify small molecule that activate the aryl hydrocarbon receptor (AhR) signaling pathway - cell viability counter screen (AID 743086);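 note: HepG2 liver cells carrying the AhR DRE luciferase reporter; series mostly up to about 70 µM; nearly all actives have a fitted effect of over 45% in size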
In short: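 HepG2-AhR-luc (HG2L7.5c1) cells, 4000/well, were preincubated 5 h at 37C, exposed to compound in qHTS format for 24 hr at 37C, then given CellTiter-Fluor for 30 min; viability was read as fluorescence in the reporter wells.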

[3] = target: Peroxisome proliferator-activated receptor gamma (Homo sapiens) (UniProt P37231); assay: qHTS assay to identify small molecule agonists of the peroxisome proliferator-activated receptor gamma (PPARg) signaling pathway (AID 743094; active = well fitted activation curve with a large enough effect in the signal ratio in the repeat runs, not every such curve was filed as active; the % refers to the signal ratio)
In short: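 HEK293H PPARg-bla cells, 5 h settle at 37C/5% CO2; compound (DMSO) 17 h, 37C; B/G FRET substrate 1 h RT; fluorescence intensity read-out. qHTS format.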

[4] = target: Peroxisome proliferator-activated receptor gamma (Homo sapiens) (UniProt P37231); assay: qHTS assay to identify small molecule antagonists of the peroxisome proliferator-activated receptor gamma (PPARg) signaling pathway (AID 743191; calls by dose curve; note: series mostly up to about 63 µM; nearly all actives have a fitted effect of over 30% in size)
In short: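 GeneBLAzer PPARg UAS-bla HEK293H cells carrying a UAS-driven beta-lactamase reporter were plated at 3000 cells/well, preincubated 5 h at 37C, then given compound for 17 h at 37C; LiveBLAzer B/G FRET substrate was read after 1 h at room temperature.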

[5] = qHTS assay to identify small molecule antagonists of the peroxisome proliferator-activated receptor gamma (PPARg) signaling pathway - cell viability counter screen (AID 743194); note: nearly all actives have a fitted effect of over 55% in size
In short: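 PPARg-UAS-bla HEK293H cells were plated, rested 5 h at 37 C, then treated with compounds plus rosiglitazone (50 nM final) for 17 h at 37 C; viability was then read by CellTiter-Glo luminescence after 30 min at room temperature.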

[6] = qHTS assay for small molecule agonists of the antioxidant response element (ARE) signaling pathway - cell viability counter screen (AID 743203; calls by dose curve; note: nearly all actives have a fitted effect of over 55% in size)
In short: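 Luminescence read-out (CellTiter-Glo, 30 min at room temperature) measured cell viability in the same wells as the ARE beta-lactamase reporter. HepG2 ARE-bla cells were treated with compounds for 16 hrs at 37C/5% CO2.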

[7] = qHTS assay for small molecule activators of the heat shock response signaling pathway - cell viability counter screen (AID 743209); note: nearly all actives have a fitted effect of over 50% in size
In short: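 HSE-bla HeLa; 1500 cells/well; overnight 37 C, 5% CO2; compound 5 h 37 C; LiveBLAzer B/G substrate 2.5 h RT; CellTiter-Glo 30 min RT; luminescence.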

[8] = qHTS assay for small molecule activators of the heat shock response signaling pathway (AID 743210; active = well fitted activation curve with a large enough effect in the signal ratio in the repeat runs, with a control signal flat, not every such curve was filed as active; the % refers to the signal ratio; note: series mostly up to about 63 µM)
In short: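 Heat shock element–beta-lactamase HeLa reporter cells; qHTS with compounds for 5 h at 37 C; detection by FRET substrate fluorescence after 2.5 h at RT.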

[9] = qHTS assay to identify small molecule agonists of the peroxisome proliferator-activated receptor delta (PPARd) signaling pathway - cell viability counter screen (AID 743211); note: nearly all actives have a fitted effect of over 55% in size
In short: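 PPARd-bla HEK293H cells (3000/well) were pre-incubated 5 h at 37 C, then exposed to compound for 17 h at 37 C. After 2 h with LiveBLAzer substrate, CellTiter-Glo was added to the same wells; luminescence read after 30 min at room temperature.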

[10] = target: Peroxisome proliferator-activated receptor delta (Homo sapiens) (UniProt Q03181); assay: qHTS assay to identify small molecule agonists of the peroxisome proliferator-activated receptor delta (PPARd) signaling pathway (AID 743212; calls by dose curve)
In short: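 Beta-lactamase reporter read by fluorescence (LiveBLAzer B/G FRET, 2 h, room temperature). Test agents, in DMSO, incubated at 37 C with PPARd-bla HEK293H cells.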

[11] = qHTS assay to identify small molecule antagonists of the peroxisome proliferator-activated receptor delta (PPARd) signaling pathway - cell viability counter screen (AID 743213); note: nearly all actives have a fitted effect of over 50% in size
In short: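 CellTiter-Glo was added to PPARd-bla HEK293H wells following 17 h compound treatment in the presence of 300 nM L165041. Luminescence was recorded after 30 min at room temperature.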

[12] = target: Peroxisome proliferator-activated receptor delta (Homo sapiens) (UniProt Q03181); assay: qHTS assay to identify small molecule antagonists of the peroxisome proliferator-activated receptor delta (PPARd) signaling pathway (AID 743215; active = well fitted inhibition curve with a large enough effect in the signal ratio in the repeat runs, not every such curve was filed as active; the % refers to the signal ratio;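 note: cells stimulated with agonist L165041 at 300 nM final during compound exposure; series mostly up to about 62 µM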)
In short: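 HEK293H GeneBLAzer PPARd UAS-bla reporter cells; cpd + L165041 300 nM final, 17 h 37 C; LiveBLAzer B/G FRET substrate 2 h RT; fluorescence intensity read-out. Antagonist mode.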

[13] = qHTS assay to identify small molecule antagonists of the farnesoid-X-receptor (FXR) signaling pathway - cell viability counter screen (AID 743221; active = well fitted cell-killing curve with a large enough effect in the repeat runs, not every such curve was filed as active; note: nearly all actives have a fitted effect of over 50% in size)
In short: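 GeneBLAzer FXR-UAS-bla HEK 293T cells, compound plus chenodeoxycholic acid (50 uM final), 16 h at 37 C. CellTiter-Glo added to the same wells after the beta-lactamase read; luminescence read after 30 min at room temperature as viability.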

[14] = target: Vitamin D3 receptor (Homo sapiens) (UniProt P11473); assay: qHTS assay to identify small molecule agonists of the vitamin D receptor (VDR) signaling pathway (AID 743222; calls by dose curve)
In short: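 Beta-lactamase reporter readout (LiveBLAzer B/G FRET, 2 h RT) in VDR-bla cells after 16 h compound treatment at 37C, 5% CO2; cells pre-incubated 4 h before pin transfer of DMSO solutions.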

[15] = target: Vitamin D3 receptor (Homo sapiens) (UniProt P11473); assay: qHTS assay to identify small molecule antagonists of the vitamin D receptor (VDR) signaling pathway (AID 743223; active = well fitted inhibition curve with a large enough effect in the signal ratio in the repeat runs, not every such curve was filed as active; the % refers to the signal ratio)
In short: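 VDR-bla cells were treated with compound plus 3 nM final 1alpha,25-dihydroxyvitamin D3 for 16 h at 37C. Beta-lactamase reporter read by B/G FRET substrate fluorescence after 2 h at room temperature. qHTS format.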

[16] = target: Bile acid receptor (Homo sapiens) (UniProt Q96RI1); assay: qHTS assay to identify small molecule antagonists of the farnesoid-X-receptor (FXR) signaling pathway (AID 743217; active = well fitted inhibition curve with a large enough effect in the signal ratio in the repeat runs, not every such curve was filed as active; the % refers to the signal ratio)
In short: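 Read-out: beta-lactamase FRET fluorescence (LiveBLAzer B/G substrate, 2 h, room temperature) in GeneBLAzer FXR-UAS-bla HEK 293T cells. Compounds were co-dosed with 50 uM chenodeoxycholic acid (final) and incubated 16 h at 37 °C.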

[17] = qHTS assay to identify small molecule agonists of the farnesoid-X-receptor (FXR) signaling pathway - cell viability counter screen (AID 743218); note: nearly all actives have a fitted effect of over 45% in size
In short: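 Luminescence from CellTiter-Glo, read after 30 min at RT, reports viability of GeneBLAzer FXR-UAS-bla HEK 293T cells treated 16 h with compounds in the wells used for the beta-lactamase reporter.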

[18] = target: Bile acid receptor (Homo sapiens) (UniProt Q96RI1); assay: qHTS assay to identify small molecule agonists of the farnesoid-X-receptor (FXR) signaling pathway (AID 743220; active = well fitted activation curve with a large enough effect in the signal ratio in the repeat runs, not every such curve was filed as active; the % refers to the signal ratio)
In short: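 FXR-UAS-bla HEK 293T cells carrying a UAS-driven beta-lactamase reporter were plated for 5 h at 37C/5% CO2, then exposed to DMSO-dissolved Tox21 10K compounds for 16 h at 37C. A LiveBLAzer B/G FRET substrate was loaded for 2 h at room temperature before fluorescence reading.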

[19] = target: Aryl hydrocarbon receptor (Homo sapiens) (UniProt P35869); assay: qHTS assay to identify small molecule that activate the aryl hydrocarbon receptor (AhR) signaling pathway (AID 743085); note: nearly all actives have a fitted effect of over 15% in size; note: potency is the fitted concentration of half-maximal effect;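 for activation: HG2L7.5c1 human HepG2 liver cells with stably integrated DRE-driven firefly reporter; series mostly up to about 70 µM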
In short: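 HepG2 cells stably carrying a 20-DRE firefly luciferase reporter (HG2L7.5c1) treated with compound for 24 hr at 37C. Luciferase read by ONE-Glo luminescence, with CellTiter-Fluor viability read first.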

[20] = qHTS assay for small molecule agonists of the antioxidant response element (ARE) signaling pathway (AID 743202; active = well fitted activation curve with a large enough effect in the signal ratio in the repeat runs, not every such curve was filed as active; the % refers to the signal ratio; note: potency is the fitted concentration of half-maximal effect)
In short: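 Following a 16 h, 37 C exposure of reporter HepG2 cells (ARE-driven beta-lactamase, 2,000 cells/well) to compounds, FRET substrate was applied for 2 h at room temperature and fluorescence intensity recorded.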

Chain of Bile acid receptor (Homo sapiens) (Q96RI1 whole entry, looked up): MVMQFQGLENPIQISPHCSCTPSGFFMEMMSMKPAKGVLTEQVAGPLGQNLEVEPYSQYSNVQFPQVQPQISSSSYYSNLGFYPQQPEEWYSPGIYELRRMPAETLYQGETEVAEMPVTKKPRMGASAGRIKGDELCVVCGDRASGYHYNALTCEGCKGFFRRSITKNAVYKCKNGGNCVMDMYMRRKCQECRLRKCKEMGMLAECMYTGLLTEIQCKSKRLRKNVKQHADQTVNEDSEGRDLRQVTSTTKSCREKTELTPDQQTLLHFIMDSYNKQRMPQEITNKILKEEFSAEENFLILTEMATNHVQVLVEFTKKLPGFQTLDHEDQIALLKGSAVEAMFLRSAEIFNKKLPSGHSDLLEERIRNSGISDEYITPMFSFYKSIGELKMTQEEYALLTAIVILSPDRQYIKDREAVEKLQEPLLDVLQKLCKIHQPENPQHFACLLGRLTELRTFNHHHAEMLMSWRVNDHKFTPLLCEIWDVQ
Chain of Peroxisome proliferator-activated receptor delta (Homo sapiens) (Q03181 whole entry, looked up): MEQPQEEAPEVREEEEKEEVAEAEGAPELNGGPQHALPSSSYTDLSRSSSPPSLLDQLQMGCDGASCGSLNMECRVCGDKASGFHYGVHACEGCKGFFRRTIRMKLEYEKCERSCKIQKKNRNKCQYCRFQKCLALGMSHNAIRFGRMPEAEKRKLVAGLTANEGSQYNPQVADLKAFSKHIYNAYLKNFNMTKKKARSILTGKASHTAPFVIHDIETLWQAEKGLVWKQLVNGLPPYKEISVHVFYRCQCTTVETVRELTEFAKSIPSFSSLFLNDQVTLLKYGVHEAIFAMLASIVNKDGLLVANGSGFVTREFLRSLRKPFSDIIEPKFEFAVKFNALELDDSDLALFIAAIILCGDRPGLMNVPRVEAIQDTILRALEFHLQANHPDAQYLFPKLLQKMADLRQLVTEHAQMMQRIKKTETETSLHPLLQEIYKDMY
Chain of Vitamin D3 receptor (Homo sapiens) (P11473 whole entry, looked up): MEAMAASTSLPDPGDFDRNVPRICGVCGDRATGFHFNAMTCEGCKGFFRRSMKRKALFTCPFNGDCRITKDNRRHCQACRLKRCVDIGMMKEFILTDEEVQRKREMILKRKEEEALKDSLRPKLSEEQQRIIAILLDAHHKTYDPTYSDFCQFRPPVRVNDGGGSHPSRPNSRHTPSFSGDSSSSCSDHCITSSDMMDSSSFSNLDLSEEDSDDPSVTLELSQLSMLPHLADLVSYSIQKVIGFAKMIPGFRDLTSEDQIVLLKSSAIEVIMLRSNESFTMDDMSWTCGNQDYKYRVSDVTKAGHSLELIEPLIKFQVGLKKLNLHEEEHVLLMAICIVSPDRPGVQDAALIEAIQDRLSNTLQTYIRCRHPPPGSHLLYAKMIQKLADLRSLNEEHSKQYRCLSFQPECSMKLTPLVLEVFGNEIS
Chain of Peroxisome proliferator-activated receptor gamma (Homo sapiens) (P37231 whole entry, looked up): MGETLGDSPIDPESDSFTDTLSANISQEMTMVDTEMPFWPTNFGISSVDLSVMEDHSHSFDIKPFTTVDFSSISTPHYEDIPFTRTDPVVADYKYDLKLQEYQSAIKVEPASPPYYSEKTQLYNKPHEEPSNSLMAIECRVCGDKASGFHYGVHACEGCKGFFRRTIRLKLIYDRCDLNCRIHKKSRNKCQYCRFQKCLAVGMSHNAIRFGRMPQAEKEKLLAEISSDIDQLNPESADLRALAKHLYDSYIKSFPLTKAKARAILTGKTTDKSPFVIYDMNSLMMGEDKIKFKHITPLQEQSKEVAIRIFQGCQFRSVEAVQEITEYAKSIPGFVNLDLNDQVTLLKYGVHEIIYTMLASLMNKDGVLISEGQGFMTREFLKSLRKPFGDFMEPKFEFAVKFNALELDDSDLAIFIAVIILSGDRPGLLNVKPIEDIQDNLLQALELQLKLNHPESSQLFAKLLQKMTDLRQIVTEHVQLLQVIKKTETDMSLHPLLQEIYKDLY
Chain of Aryl hydrocarbon receptor (Homo sapiens) (P35869 whole entry, looked up): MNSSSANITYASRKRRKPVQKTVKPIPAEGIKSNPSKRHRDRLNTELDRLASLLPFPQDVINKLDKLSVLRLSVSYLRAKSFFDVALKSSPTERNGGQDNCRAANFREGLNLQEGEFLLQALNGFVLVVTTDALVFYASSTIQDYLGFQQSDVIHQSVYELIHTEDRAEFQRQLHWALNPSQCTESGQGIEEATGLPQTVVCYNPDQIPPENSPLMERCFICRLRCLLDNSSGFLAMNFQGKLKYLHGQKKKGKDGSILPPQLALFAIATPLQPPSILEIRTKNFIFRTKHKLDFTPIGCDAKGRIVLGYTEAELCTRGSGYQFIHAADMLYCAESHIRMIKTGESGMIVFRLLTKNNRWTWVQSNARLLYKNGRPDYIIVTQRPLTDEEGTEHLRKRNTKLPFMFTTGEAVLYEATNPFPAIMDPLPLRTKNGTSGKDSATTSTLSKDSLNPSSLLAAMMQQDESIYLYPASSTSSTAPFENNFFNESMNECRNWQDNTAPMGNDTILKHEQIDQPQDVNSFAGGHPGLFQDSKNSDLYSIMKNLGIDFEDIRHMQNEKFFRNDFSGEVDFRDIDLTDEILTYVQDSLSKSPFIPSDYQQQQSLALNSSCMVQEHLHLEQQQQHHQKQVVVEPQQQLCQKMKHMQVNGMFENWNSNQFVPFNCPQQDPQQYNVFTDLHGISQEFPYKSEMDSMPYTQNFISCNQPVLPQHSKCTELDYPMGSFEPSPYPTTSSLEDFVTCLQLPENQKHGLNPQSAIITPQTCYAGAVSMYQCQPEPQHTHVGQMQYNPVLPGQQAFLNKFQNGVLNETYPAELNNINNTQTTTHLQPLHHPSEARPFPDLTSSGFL

Row | Compound | Potency [1] | Potency [2] | Potency [3] | Potency [4] | Potency [5] | Potency [6] | outcome [7] | outcome [8] | Potency [9] | Potency [10] | Potency [11] | outcome [12] | Potency [13] | outcome [14] | outcome [15] | outcome [16] | Potency [17] | outcome [18] | Potency [19] | Potency [20]
1 | O=[N+]([O-])c1ccccc1CCO | inactive | inactive | inactive | inactive | inactive | inactive | inactive | inactive | inactive | inactive | inactive | inactive | inactive | inactive | inactive |  |  |  |  | 
2 | CC(=O)CC/C=C(\C)CC/C=C(\C)CC/C=C(\C)CCC=C(C)C | inactive | inactive | inactive | inactive | inactive | inactive | inactive | inactive | inactive |  | inactive | inactive | inactive | inactive | inactive | inactive | inactive | inactive |  | 
3 | CCn1nc(Cc2ccccc2)cc1C1CCN(C[C@H]2C[C@H](N(C)[C@@H](C(=O)O)C(C)C)C[C@@H]2c2cccc(F)c2)CC1 | inactive |  |  |  | inactive | inactive |  | inactive | inactive |  | inactive |  | inactive |  |  |  | inactive |  | inactive | 
4 | Nc1ccc(-c2ccc(F)cc2)cc1 | inactive | inactive | inactive | inactive | inactive | inactive | inactive | inactive | inactive | inactive | inactive |  | inactive | inactive |  | inactive |  | inactive |  | 
5 | O=c1[nH]nc(-c2ccc([N+](=O)[O-])o2)o1 | 30.6 µM (active) |  | inactive |  | inactive | inactive | inactive | inactive | inactive |  |  | inactive | inactive | inactive | inactive |  |  |  | inactive | 
6 | Nc1ccc(F)cc1F | inactive | inactive | inactive | inactive | inactive | inactive | inactive | inactive | inactive | inactive | inactive |  | inactive | inactive | inactive |  | inactive |  |  | inactive
7 | O=C1OC(=O)C2CC=CCC12 (centres undefined) | inactive | inactive | inactive | inactive | inactive | inactive | inactive |  | inactive | inactive | inactive | inactive | inactive | inactive | inactive |  |  |  |  | inactive
8 | CCOC(OCC)OCC | inactive | inactive | inactive | inactive | inactive | inactive | inactive | inactive | inactive | inactive | inactive |  | inactive | inactive | inactive | inactive | inactive | inactive |  | inactive
9 | Nc1cccc2c(=O)[nH][nH]c(=O)c12 | inactive | inactive | inactive | inactive | inactive | inactive |  | inactive | inactive | inactive |  | inactive | inactive |  |  | inactive | inactive | inactive |  | inactive
10 | C[Si](C)(C)O[Si](C)(C)O[Si](C)(C)C | inactive | inactive | inactive | inactive | inactive | inactive | inactive | inactive | inactive | inactive | inactive | inactive | inactive | inactive | inactive |  | inactive |  |  | inactive
11 | CCOC(=O)CC(O)(CC(=O)OCC)C(=O)OCC | inactive | inactive | inactive | inactive | inactive | inactive | inactive | inactive | inactive |  | inactive |  | inactive | inactive | inactive |  | inactive |  |  | 
12 | CC(C)(Cc1c[nH]c2ccccc12)NCC(O)COc1ccccc1C#N (centres undefined) | inactive |  |  |  | inactive |  | inactive | inactive |  |  |  | inactive |  |  |  | inactive |  | inactive | 29.8 µM (active) | 
13 | CNc1ccccc1 | inactive | inactive | inactive | inactive | inactive | inactive | inactive | inactive | inactive |  | inactive | inactive | inactive | inactive | inactive |  | inactive |  |  | inactive
14 | Cc1c(Cl)cccc1[N+](=O)[O-] | inactive | inactive | inactive | inactive | inactive | inactive | inactive | inactive | inactive |  |  | inactive | inactive | inactive |  | inactive | inactive | inactive |  | inactive
15 | CCCOC(C)=O | inactive | inactive | inactive | inactive | inactive | inactive | inactive | inactive | inactive |  |  | inactive | inactive |  |  |  | inactive |  |  | inactive
16 | C=CC(C)CCC=C(C)C (centres undefined) | inactive | inactive | inactive | inactive | inactive | inactive | inactive | inactive | inactive | inactive |  |  | inactive | inactive | inactive |  | inactive |  |  | inactive
17 | Clc1ccccc1-c1nc(-c2ccncc2)no1 | inactive | inactive | inactive | inactive | inactive | inactive | inactive | inactive | inactive | inactive | inactive | inactive | inactive |  |  | inactive | inactive | inactive |  | 1.68 µM (active)
18 | NC(=O)c1cc[n+](CC2=C(C(=O)[O-])N3C(=O)[C@@H](NC(=O)Cc4cccs4)[C@H]3SC2)cc1 | inactive | inactive | inactive | inactive | inactive | inactive | inactive | inactive | inactive |  | inactive | inactive | inactive | inactive |  | inactive | inactive | inactive |  | 
